In PubChem BioAssay AID488815 (Broad Institute, 2010):
Potency and affinity values are given separately. Results filed as inconclusive are left out. Active and inactive are the calls of the source. No rule for the calls is given here.

Target: CAAX prenyl protease 1 (Saccharomyces cerevisiae (strain ATCC 204508 / S288c)) (UniProt P47154)
Experiment: yeast CAAX protease Ste24 inhibition – biochemical, S. cerevisiae, plate reader, cherry-pick, dose response (AID 488815)
Settings: series mostly up to 10 µM

CAAX prenyl protease 1 (Saccharomyces cerevisiae (strain ATCC 204508 / S288c)), sequence (P47154 whole entry, looked up): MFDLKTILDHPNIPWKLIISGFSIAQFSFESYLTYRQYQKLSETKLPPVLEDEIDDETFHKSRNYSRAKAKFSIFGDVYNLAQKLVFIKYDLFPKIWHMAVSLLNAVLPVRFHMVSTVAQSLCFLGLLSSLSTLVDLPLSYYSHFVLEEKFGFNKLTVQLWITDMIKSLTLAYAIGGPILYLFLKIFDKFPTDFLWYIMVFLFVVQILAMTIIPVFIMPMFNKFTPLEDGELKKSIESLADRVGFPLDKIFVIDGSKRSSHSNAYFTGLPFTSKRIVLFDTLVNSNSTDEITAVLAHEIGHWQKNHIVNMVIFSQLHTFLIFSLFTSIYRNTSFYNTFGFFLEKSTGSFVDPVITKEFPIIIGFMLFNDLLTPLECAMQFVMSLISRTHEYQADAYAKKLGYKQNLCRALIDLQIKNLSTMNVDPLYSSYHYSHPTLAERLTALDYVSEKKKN

outcome, inactive:
Cc1nc(N2CCOCC2)c2cc(-c3ccccc3)sc2n1
COC(C/C=C/[C@H](O)[C@H](C)OCc1ccccc1)OC
CCOC(=O)c1c(NC(=O)c2cccc(N3C(=O)CCC3=O)c2)sc(C)c1C
NC(=O)c1nsc(C(=O)N(c2ccccc2F)C(C(=O)NCc2ccccc2)c2ccc(O)cc2)c1N (centres undefined)
COc1ccccc1CC(=O)Nc1ccc2c(C)cc(=O)oc2c1
COc1ccc(S(=O)(=O)NCC2CCCO2)cc1NC(=O)c1ccccc1F (centres undefined)
N/C(Cc1ccc([N+](=O)[O-])cc1)=N\OC(=O)c1ccc2ccccc2c1
O=C(CN1CCC(NC(=O)c2ccc(Br)cc2)CC1)NCc1cccs1
Cc1ccc2nc(N(CCN(C)C)C(=O)c3ccc4ccccc4c3)sc2c1
COc1ccc(C(=O)/C=C/c2ccc(OC)cc2OC)c(O)c1
NS(=O)(=O)c1ccc(NC(=O)/C=C/c2cn(-c3ccccc3)nc2-c2cccc(Cl)c2)cc1
Cc1cc(C)n2nc(CC(=O)NNC(=O)c3ccc(N(C)C)cc3)nc2n1
CCOc1ccc(OCC)c(NC(=O)c2nnn(CC(=O)Nc3cc(C)cc(C)c3)c2N)c1
COc1cc2c(cc1OC)C(C)N(C(=O)c1cc3c(=O)oc4ccc(C)cc4c3s1)CC2 (centres undefined)
CCSCCOC(=O)C1=C(C)NC(=O)NC1c1ccccc1 (centres undefined)
CC(C)C[C@H](NC(=O)c1nc[nH]c1C(=O)N1CCNCC1)C(=O)OCc1ccccc1
CCOC(=O)c1cc(-c2ccccc2)sc1NC(=O)C(C)Sc1nnnn1C (centres undefined)
O=C(O)CCC(=O)c1ccc(-c2ccccc2)cc1
Nc1c(C(=O)Nc2cccc(C(=O)O)c2)sc2nc3c(cc12)CCCC3
C=C(C)CSc1nc2sc3c(c2c(=O)n1-c1ccc(OC)cc1)CCN(C)C3
Cc1cc(C(=O)N[C@H](c2ccccc2)[C@@]2(C)C[C@@H]2[C@@H](C)C(=O)Nc2ccc3ccccc3c2)n(C)n1
CCOc1ccc(NC(=O)CCSc2ccc(C)cc2)cc1
COc1nc(-c2ccccc2)ccc1-c1noc(-c2ccccc2F)n1
O=C(Nc1cc(S(=O)(=O)N2CCOCC2)ccc1N1CCCC1)c1cnccn1
COc1ccccc1/C=C/C=N/NC(=O)CN1CCN(S(=O)(=O)c2ccc(C)cc2)CC1
Cc1ccc(S(=O)(=O)CC(=O)N2CCN(c3ccccc3F)CC2)cc1
O=C1CN(S(=O)(=O)c2ccc([N+](=O)[O-])cc2)CC(=O)N1
CN1CCN(Cc2c(C(=O)N/N=C/c3cccc(Br)c3)nnn2-c2nonc2N)CC1
Nc1nonc1-n1nnc(C(=O)N/N=C/c2ccoc2)c1CSc1ccccc1
CC1CCN(C(=O)C2CCN(S(=O)(=O)c3ccc(-n4cnnn4)cc3)CC2)CC1
CC(C)C(=O)Nc1cccc(NC(=S)NC(=O)C(c2ccccc2)c2ccccc2)c1
N#Cc1c(OCC(=O)c2ccccc2)nc2c(c1-c1ccco1)CCc1ccccc1-2
Cc1cccc(-c2nnc(SCc3ccc(C#N)cc3)n2Cc2ccco2)c1
O=C(CCNC(=O)N1CC(=O)Nc2ccccc21)NCCc1cccc(F)c1
CC(=O)c1c(O)cc(O)c(C(C)=O)c1O
Nc1nnnn1/N=C/c1ccccc1OCc1ccc(Cl)cc1Cl
Cc1ccc(S(=O)(=O)c2cn(C)c3cc(N4CCOCC4)c(F)cc3c2=O)cc1
O=C(O)CCCC[C@@H]1SC[C@@H]2NC(=O)N[C@@H]21
COc1cc(-c2nc3ccccn3c2/N=C/c2cccc(OC)c2O)ccc1O
